Experimental data from PubChem BioAssay (NCI).
About 79,000 compounds went through this panel and 15% of them were active in at least one assay; those are over-represented in the sample as a whole. Active and inactive are the calls of the source. No stated cut-off is given here; in the data, active means growth inhibition above about 70%; inactive means the rest.

Columns and labels:
[1] = NCI Yeast Anticancer Drug Screen. Data for the wt1 strain (AID 149);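 further: 0% = growth of vehicle-treated wt1 cultures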; details: S. cerevisiae wt1 strain (SPY 50644) growth inhibition, hits give high values
Summary of the method: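 Using yeast strain wt1, compound-induced growth inhibition was determined against vehicle-treated cultures.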

[2] = NCI Yeast Anticancer Drug Screen. Data for the rad50EPP+ strain (AID 151);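 further: 0% = growth of vehicle-treated control cultures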; details: S. cerevisiae rad50 mutant strain, hits give high values
Summary of the method: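 Compounds were applied to the rad50EPP+ yeast strain, which bears a defined DNA repair alteration, and growth inhibition was determined relative to vehicle-treated cultures.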

[3] = NCI Yeast Anticancer Drug Screen. Data for the mgt1 strain (AID 153); details: S. cerevisiae mgt1 mutant growth inhibition, hits give high values
Summary of the method: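 Strain: mgt1 yeast, one of a set carrying defined DNA damage repair or cell cycle control alterations. Compound-treated growth compared with vehicle.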

[4] = NCI Yeast Anticancer Drug Screen. Data for the rad50 strain (AID 155);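 further: 0% = growth of vehicle-only cultures of the same strain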; details: S. cerevisiae rad50 strain growth inhibition, hits give high values
Summary of the method: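 Relative growth inhibition (compound vs vehicle) was measured in yeast with a defined repair-gene alteration.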

[5] = NCI Yeast Anticancer Drug Screen. Data for the mec2-1 strain (AID 157); details: S. cerevisiae mec2-1 strain, hits give high values
Summary of the method: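 Strain: mec2-1 (DNA repair/cell cycle alteration). Compound exposure, then growth measured; inhibition expressed relative to vehicle.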

[6] = NCI Yeast Anticancer Drug Screen. Data for the rad14 strain (AID 159);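 further: 0% = growth of vehicle-treated control cultures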; details: S. cerevisiae rad14 strain growth inhibition, hits give high values
Summary of the method: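 Screen for anticancer potential: a yeast strain altered in DNA damage repair is grown with compound, and reduced growth is quantified against vehicle controls.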

[7] = NCI Yeast Anticancer Drug Screen. Data for the sgs1 mgt1 strain (AID 161);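 further: 0% = growth of cultures given vehicle only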; details: S. cerevisiae sgs1 mgt1 strain, hits give high values
Summary of the method: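 Test agents were incubated with a DNA-repair-mutant yeast strain. Growth was then read and compared against vehicle-treated controls.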

[8] = NCI Yeast Anticancer Drug Screen. Data for the CLN2oe strain (AID 163);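 further: 0% = growth of vehicle-only control cultures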; details: S. cerevisiae CLN2oe strain, hits give high values
Summary of the method: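 Growth of a genetically modified yeast strain is measured after compound exposure and compared with cultures given vehicle alone.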

[9] = NCI Yeast Anticancer Drug Screen. Data for the cln2 rad14 strain (AID 165);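 further: 0% = growth equal to vehicle treated cultures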; details: S. cerevisiae cln2 rad14 strain, hits give high values
Summary of the method: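 Compounds are applied to the cln2 rad14 yeast strain, and growth is then compared with that of vehicle-treated cultures to give inhibition.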

[10] = NCI Yeast Anticancer Drug Screen. Data for the bub3 strain (AID 167); details: S. cerevisiae bub3 mutant strain, hits give high values
Summary of the method: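 Screening used yeast with an engineered genetic alteration affecting cell cycle control. Compound-exposed cultures were compared with vehicle cultures, and reduced growth was taken as inhibition.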

[11] = NCI Yeast Anticancer Drug Screen. Data for the wt2 strain (AID 169);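 further: 0% = growth of vehicle-treated yeast cultures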; details: S. cerevisiae wt2 strain growth inhibition, hits give high values
Summary of the method: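 This strain belongs to a panel of yeast strains with defined genetic alterations in DNA damage repair or cell cycle control. Compounds are applied, and growth inhibition is measured against vehicle-treated cultures.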

[12] = NCI Yeast Anticancer Drug Screen. Data for the mlh1 strain (AID 171);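 further: 0% = growth of vehicle-treated control cultures of the same strain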; details: S. cerevisiae mlh1 strain growth inhibition, hits give high values
Summary of the method: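 Growth of the mutant yeast strain after compound exposure, expressed as inhibition relative to vehicle-only controls.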

[13] = NCI Yeast Anticancer Drug Screen. Data for the sgs1 strain (AID 173);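 further: 0% = growth of vehicle-only control cultures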; details: S. cerevisiae sgs1 mutant, hits give high values
Summary of the method: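 Growth of a yeast strain bearing a defined genetic alteration is measured after compound treatment. Inhibition is expressed relative to vehicle-only controls.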

[14] = NCI Yeast Anticancer Drug Screen. Data for the mlh1 rad18 strain (AID 175); details: S. cerevisiae mlh1 rad18 strain growth inhibition, hits give high values
Summary of the method: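 Read-out is yeast growth inhibition, calculated against vehicle-only controls. The compound was applied to a strain engineered with DNA damage repair alterations.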

[15] = NCI Yeast Anticancer Drug Screen. Data for the rad18 strain (AID 177); details: S. cerevisiae rad18 mutant growth inhibition, hits give high values
Summary of the method: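 Growth of the mutant yeast strain after compound exposure, normalised to vehicle-only cultures.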

[16] = NCI Yeast Anticancer Drug Screen. Data for the rad52 strain (AID 147);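 further: 0% = growth of vehicle-treated control cultures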; details: S. cerevisiae rad52 mutant growth inhibition, hits give high values
Summary of the method: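 Compounds are applied to a genetically defined yeast strain lacking normal DNA damage repair, and inhibition of growth is expressed relative to cultures given vehicle only.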

[17] = at 5.0 µM (retest, dose inferred, filed as 0.5)
[18] = at 50.0 µM (retest, dose inferred, filed as 5.0)

Measured: growth inhibition

COc1cc([C@@H]2c3cc4c(cc3[C@@H](NC(=O)NO)[C@H]3COC(=O)[C@H]23)OCO4)cc(OC)c1O
inactive: [1]; at 1.2 µM -3% | [1]; at 3.7 µM -2% | [1]; at 11.0 µM 1% | [1]; at 33.0 µM -1% | [1]; at 100.0 µM 4% | [2]; at 1.2 µM -2% | [2]; at 3.7 µM 0% | [2]; at 11.0 µM 2% | [2]; at 33.0 µM 2% | [2]; at 100.0 µM 9% | [3]; at 1.2 µM -5% | [3]; at 3.7 µM -3% | [3]; at 11.0 µM -2% | [3]; at 33.0 µM 14% | [3]; at 100.0 µM 4% | [4]; at 1.2 µM 0% | [4]; at 3.7 µM 1% | [4]; [17] 13% | [4]; at 11.0 µM 10% | [4]; at 33.0 µM 47% | [5]; at 1.2 µM -1% | [5]; at 3.7 µM 1% | [5]; [17] 7% | [5]; at 11.0 µM 0% | [5]; at 33.0 µM 1% | [5]; [18] -13% | [5]; at 50.0 µM -12.1% | [5]; at 100.0 µM 17% | [6]; at 1.2 µM -4% | [6]; at 3.7 µM -4% | [6]; at 11.0 µM -6% | [6]; at 33.0 µM -2% | [6]; at 100.0 µM 8% | [7]; [17] -2% | [7]; [18] 2% | [7]; at 50.0 µM -3.9% | [8]; at 1.2 µM -2% | [8]; at 3.7 µM -7% | [8]; at 11.0 µM -1% | [8]; at 33.0 µM -12% | [8]; at 100.0 µM 0% | [9]; [17] 6% | [9]; [18] 9% | [9]; at 50.0 µM 1.4% | [10]; at 1.2 µM -3% | [10]; at 3.7 µM -3% | [10]; [17] 3% | [10]; at 11.0 µM -2% | [10]; at 33.0 µM -4% | [10]; [18] -13% | [10]; at 50.0 µM -5.95% | [10]; at 100.0 µM -3% | [11]; at 1.2 µM 0% | [11]; at 3.7 µM 0% | [11]; at 11.0 µM 3% | [11]; at 33.0 µM 2% | [11]; at 100.0 µM 5% | [12]; at 1.2 µM 0% | [12]; at 3.7 µM -2% | [12]; at 11.0 µM 1% | [12]; at 33.0 µM 2% | [12]; at 100.0 µM 7% | [13]; at 1.2 µM -1% | [13]; at 3.7 µM 1% | [13]; at 11.0 µM 3% | [13]; at 33.0 µM 3% | [13]; at 100.0 µM 12% | [14]; [17] 5% | [14]; [18] -14% | [14]; at 50.0 µM 12.7% | [15]; at 1.2 µM -2% | [15]; at 3.7 µM -1% | [15]; at 11.0 µM 17% | [15]; at 33.0 µM -1% | [15]; at 100.0 µM 8%
active: [4]; [18] 79% | [4]; at 50.0 µM 71.5% | [4]; at 100.0 µM 86%

O=C(NO)c1coc2ccccc2c1=O
active: [5]; at 50.0 µM 86.1%
inactive: [16]; at 1.2 µM -1% | [16]; at 3.7 µM -4% | [16]; at 11.0 µM -2% | [16]; at 33.0 µM -2% | [16]; at 100.0 µM 9% | [2]; at 1.2 µM -2% | [2]; at 3.7 µM -6% | [2]; at 11.0 µM -3% | [2]; at 33.0 µM -5% | [2]; at 100.0 µM -1% | [3]; at 1.2 µM -2% | [3]; at 3.7 µM 2% | [3]; at 11.0 µM -14% | [3]; at 33.0 µM -5% | [3]; at 100.0 µM 9% | [4]; at 1.2 µM 5% | [4]; at 3.7 µM -5% | [4]; [17] -3% | [4]; at 11.0 µM 1% | [4]; at 33.0 µM 0% | [4]; [18] 24% | [4]; at 50.0 µM 31.1% | [4]; at 100.0 µM 15% | [5]; at 1.2 µM -3% | [5]; at 3.7 µM -5% | [5]; [17] 1% | [5]; at 11.0 µM -1% | [5]; at 33.0 µM -4% | [5]; [18] 10% | [5]; at 100.0 µM 0% | [6]; at 1.2 µM 0% | [6]; at 3.7 µM -1% | [6]; at 11.0 µM -1% | [6]; at 33.0 µM -2% | [6]; at 100.0 µM 1% | [7]; [17] 15% | [7]; [18] 13% | [7]; at 50.0 µM 62% | [8]; at 1.2 µM 1% | [8]; at 3.7 µM 2% | [8]; at 11.0 µM 4% | [8]; at 33.0 µM 8% | [8]; at 100.0 µM 8% | [9]; [17] -4% | [9]; [18] 16% | [9]; at 50.0 µM 19.8% | [10]; at 1.2 µM -6% | [10]; at 3.7 µM -5% | [10]; [17] 13% | [10]; at 11.0 µM -2% | [10]; at 33.0 µM -2% | [10]; [18] 61% | [10]; at 50.0 µM 13.7% | [10]; at 100.0 µM -5% | [11]; at 1.2 µM -2% | [11]; at 3.7 µM -4% | [11]; at 11.0 µM -3% | [11]; at 33.0 µM -3% | [11]; at 100.0 µM 4% | [12]; at 1.2 µM -1% | [12]; at 3.7 µM 0% | [12]; at 11.0 µM -1% | [12]; at 33.0 µM 1% | [12]; at 100.0 µM 11% | [13]; at 1.2 µM -1% | [13]; at 3.7 µM -3% | [13]; at 11.0 µM -2% | [13]; at 33.0 µM -2% | [13]; at 100.0 µM 6% | [14]; [17] 13% | [14]; [18] 10% | [14]; at 50.0 µM -7.15% | [15]; at 1.2 µM -2% | [15]; at 3.7 µM -3% | [15]; at 11.0 µM 2% | [15]; at 33.0 µM -4% | [15]; at 100.0 µM 25%

CC1CCN(CCC(=O)c2ccc([N+](=O)[O-])cc2)CC1
inactive: [1]; at 1.2 µM -1% | [1]; at 3.7 µM -1% | [1]; at 11.0 µM 1% | [1]; at 33.0 µM 0% | [1]; at 100.0 µM 7% | [2]; at 1.2 µM 1% | [2]; at 3.7 µM 1% | [2]; at 11.0 µM 3% | [2]; at 33.0 µM 15% | [2]; at 100.0 µM 19% | [3]; at 1.2 µM -4% | [3]; at 3.7 µM 3% | [3]; at 11.0 µM 6% | [3]; at 33.0 µM 21% | [3]; at 100.0 µM 38% | [4]; at 1.2 µM 9% | [4]; at 3.7 µM 13% | [4]; [17] 6% | [4]; at 11.0 µM 15% | [4]; at 33.0 µM 37% | [4]; [18] 31% | [4]; at 50.0 µM 63.5% | [4]; at 100.0 µM 48% | [5]; at 1.2 µM -1% | [5]; at 3.7 µM 2% | [5]; [17] 4% | [5]; at 11.0 µM 1% | [5]; at 33.0 µM 0% | [5]; [18] 69% | [5]; at 50.0 µM 14.5% | [5]; at 100.0 µM 14% | [6]; at 1.2 µM 14% | [6]; at 3.7 µM 25% | [6]; at 11.0 µM 34% | [6]; at 33.0 µM 36% | [6]; at 100.0 µM 45% | [7]; [17] 7% | [7]; [18] 68% | [7]; at 50.0 µM 68.5% | [8]; at 1.2 µM 2% | [8]; at 3.7 µM 5% | [8]; at 11.0 µM 15% | [8]; at 33.0 µM 30% | [8]; at 100.0 µM 40% | [10]; at 1.2 µM -2% | [10]; at 3.7 µM 2% | [10]; [17] 7% | [10]; at 11.0 µM 6% | [10]; at 33.0 µM 18% | [10]; [18] 65% | [10]; at 100.0 µM 31% | [11]; at 1.2 µM -6% | [11]; at 3.7 µM -2% | [11]; at 11.0 µM 3% | [11]; at 33.0 µM 1% | [11]; at 100.0 µM 16% | [12]; at 1.2 µM 1% | [12]; at 3.7 µM 7% | [12]; at 11.0 µM 9%
active: [10]; at 50.0 µM 89.6%
